Unmarked numbers belong to inactive results. Inconclusive results are not listed. Activity calls are given as the source filed them. Unless noted, calls come from the whole dose curve; as a rule, active = well fitted curve in either direction with a large enough effect (not every such curve was filed as active); inconclusive = small, poorly fitted or top-dose-only effect, or another doubt; inactive = flat fitted curve, though single readings scatter.

From PubChem BioAssay (NCATS) come the findings set out here.

In assay [1] the test system is HIV-1 nucleocapsid protein NCp7 (binding to TG oligonucleotide). In words: HIV Nucleocapsid (AID 346; call rule not given here;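 note: potency is the fitted concentration of half-maximal effect; potency is for inhibitors that block NC binding and lower polarization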). The settings on record: HIV-1 NC / fluorescein-TGTGTGTG probe, fluorescence polarization. The gist of the method:
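10 nM TG4xF probe with 100 nM nucleocapsid protein in high-salt Hepes pH 7.5 (250mM NaCl) containing 1uM ZnCl2 and reducing agents. Compound inhibition of binding was read as fluorescein polarization after 1 hr at room temperature.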
For orientation: In fluorescence polarisation assays a small probe gives low polarisation when free and higher when bound to something large.

Assay [2] can be described thus: AP1 Signaling Pathway (AID 357).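 Note: ME-180 reporter cells stimulated with EGF at its EC50 level; % is set by controls: 0 for no effect and ±100 for the full control effect.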 Particulars: ME-180 AP-1-bla reporter, EGF-induced, beta-lactamase ratio, 5 h; at 7.69 µM (top of the series) unless noted. The gist of the method:
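A ratiometric CCF4 readout (405 nm excitation; 460 and 530 nm emission) quantified AP-1-driven beta-lactamase in ME-180 cells after 5 h with compound and EC50 EGF; AC50 values were derived for activators and inhibitors.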

Assay [3] deals with Cytochrome P450 1A2 (Homo sapiens) (UniProt P05177). In words: p450-cyp1a2 (AID 410; calls by dose curve; note: potency is the fitted concentration of half-maximal effect). The settings on record: recombinant CYP1A2, luciferin-ME demethylation, luminescence; series mostly up to 11.4 µM. The method in brief:
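Luminescent readout of luciferin formed from Luciferin-ME by human CYP1A2; data normalized against complete inhibition by 57 uM furafylline. Enzyme 20nM, substrate 100uM at Km, 100mM KPO4 buffer, 60 min reaction at room temperature.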

Assay [4] can be described thus: NFAT Signaling Pathway (AID 444).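 Note: carbachol stimulus at about its EC50 of 1 µM final; % is set by controls: 0 for no effect and ±100 for the full control effect.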 The settings on record: Jurkat NFAT-bla M1, carbachol, beta-lactamase ratio, 5 h; at 7.69 µM (top of the series) unless noted. The gist of the method:
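Jurkat cells carrying an NFAT-driven β-lactamase reporter and co-transfected muscarinic M1 receptor were treated with compound plus carbachol (1 uM final, an EC50 level) for 5 h at 37 °C. CCF4 loading followed for 1 h at RT; 460/530 nm ratio gave %activity.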

Assay [5] can be described thus: Stat Signaling Pathway (AID 446).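 Note: ME-180 cervical cancer cells given 40 pM IL-6 alongside compound; SIE-controlled beta-lactamase reporter measured as 460/530 nm FRET emission ratio; % is set by controls: 0 for no effect and ±100 for the full control effect.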 The settings on record: ME-180 (cervical carcinoma) SIE beta-lactamase reporter, IL-6 stimulated, 5 h; at 7.69 µM (top of the series) unless noted. The method in brief:
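ME-180 cells carrying a SIE-driven beta-lactamase reporter are stimulated with 40 pM IL-6 for 5 h at 37C in the presence of compound. The 460/530 nm FRET substrate ratio is read after 2.5 h at RT. Data are normalised to 300 pM IL-6 and to 125 nM JAK inhibitor controls.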

Assay [6] has as its target Glucocorticoid receptor (Homo sapiens) (UniProt P04150). In words: GR-EFC Redistribution (AID 451; calls by dose curve; note: potency is the fitted concentration of half-maximal effect). The settings on record: CHO-K1 GR-EFC translocation, beta-gal luminescence, 2 h. The gist of the method: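 CHO-K1 cells stably expressing nuclear-localized β-gal enzyme acceptor and GR fused C-terminally to the enzyme donor fragment; ligand-driven nuclear translocation restores β-gal by complementation. Compounds titrated up to 46 uM final, 2 h at 37 °C; luminescence read.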

Assay [7] concerns the target Mitogen-activated protein kinase 10 (Mus musculus) (UniProt Q61831). In words: JNK3 AlphaScreen Assay (AID 530).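 Note: kinase came from lysate of stimulated human HepG2 cells; signal reports phosphorylation of biotinylated GST-cJun 1-79 at Ser73 with 10 µM ATP; % is set by controls: 0 for no effect and ±100 for the full control effect.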 The settings on record: JNK3 lysate, c-Jun phosphorylation; series mostly up to 57.1 µM. The gist of the method: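 Inhibitors reduce antibody binding to phosphorylated biotin-cJun, lowering AlphaScreen luminescence. Lysates from HepG2 cells pre-activated by IL-1beta plus TNF-alpha supplied JNK3; compounds were titrated.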
(In general: Alpha assays give light when donor and acceptor beads are brought close together.)

For assay [8], the target named is 3',5'-cyclic-AMP phosphodiesterase 4B (Homo sapiens) (UniProt Q07343). In words: qHTS Assay for Inhibitors of PDE-IV (AID 607; active = well fitted activation curve with a large enough effect in the main read-out, with a control signal flat, not every such curve was filed as active; note: % of control where 0% means no effect). The settings on record: HEK293 ACTOne CNG channel cells, membrane potential fluorescence; series mostly up to 22.9 µM. The method in brief: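 HEK293 ACTOne cells with CNG channel (1000/well), endogenous PDE4; membrane potential dye, compounds up to 22.9 uM final. Fluorescence Ex 535/Em 590; RO 20-1724 (100 uM final) as reference.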
(Quantitative high-throughput screening tests each substance at several concentrations.)

Assay [9] has as its target Lysosomal acid glucosylceramidase (Homo sapiens) (UniProt P04062). Briefly: Glucocerebrosidase-p2 (AID 348; in the data active = potency below about 10 µM; note: potency is the fitted concentration of half-maximal effect). The settings on record: purified GBA, blue fluorogenic substrate, 40 min. The method in brief:
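Compounds titrated from 0.6 nM upwards against 0.2 nM enzyme in pH 5.9 citric acid/KH2PO4, taurocholate, tween-20; blue fluorogenic substrate 80 uM, 40 min room temperature, stopped and read Ex 365/Em 440 for AC50.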

In assay [10] the target is Glucocorticoid receptor (Homo sapiens) (UniProt P04150). Briefly: GR-GFP Redistribution (AID 450;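 active = compounds whose dose series gives a full or clear partial fitted curve of increased nuclear translocation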; note: potency is the fitted concentration of half-maximal effect). Particulars: U2OS GR-GFP nuclear translocation, laser cytometry, 2 h.
In assay [11] the target is Cytochrome P450 3A4 (Homo sapiens) (UniProt P08684). Briefly: qHTS Assay for Inhibitors and Substrates of Cytochrome P450 3A4 (AID 884; active = well fitted curve in the direction sought with a large enough effect; an effect the other way counts as inactive or inconclusive; note: potency is the fitted concentration of half-maximal effect; nearly all actives have a fitted effect of over 50% in size). Particulars: recombinant CYP3A4, Luciferin-PPXE luminescence; series mostly up to 57.1 µM. The gist of the method:
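20 nM human CYP3A4 with 25 uM Luciferin-PPXE (at KM) in 200 mM KPO4, preincubated 10 min with compound; NADPH regeneration started a 60 min RT reaction. Luciferin detected by luminescence, normalized to 57 uM ketoconazole as full inhibition.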

For assay [12] the target is unchanged. In words: qHTS Assay for Activators of Cytochrome P450 3A4 (AID 885; active = well fitted curve in the direction sought with a large enough effect; an effect the other way counts as inactive or inconclusive; note: nearly all actives have a fitted effect of over 65% in size). The settings on record: recombinant CYP3A4, Luciferin-PPXE luminescence, 60 min; series mostly up to 57.1 µM. The gist of the method: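 Human CYP3A4 (20 nM) with Luciferin-PPXE at 25 uM (its KM) in 200 mM KPO4; 10 min compound preincubation, then NADPH regeneration and 60 min reaction at RT. Luciferin read by luminescence; normalized to 57 uM ketoconazole full inhibition.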

Sequence of Cytochrome P450 3A4 (Homo sapiens) (P08684 whole entry, looked up): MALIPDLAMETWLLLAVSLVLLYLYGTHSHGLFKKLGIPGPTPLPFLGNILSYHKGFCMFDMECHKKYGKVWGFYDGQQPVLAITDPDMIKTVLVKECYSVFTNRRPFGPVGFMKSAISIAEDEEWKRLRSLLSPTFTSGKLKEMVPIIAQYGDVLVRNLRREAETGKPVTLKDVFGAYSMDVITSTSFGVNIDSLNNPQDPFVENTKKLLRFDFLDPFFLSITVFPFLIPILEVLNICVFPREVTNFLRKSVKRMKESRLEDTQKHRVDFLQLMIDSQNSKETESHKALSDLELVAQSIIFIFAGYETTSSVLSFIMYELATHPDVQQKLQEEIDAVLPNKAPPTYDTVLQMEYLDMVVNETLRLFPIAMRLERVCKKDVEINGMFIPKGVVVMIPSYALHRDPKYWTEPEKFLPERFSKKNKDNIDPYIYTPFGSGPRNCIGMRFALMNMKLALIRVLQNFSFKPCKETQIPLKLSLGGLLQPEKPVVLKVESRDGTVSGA
Sequence of Glucocorticoid receptor (Homo sapiens) (P04150 whole entry, looked up, the tested form may be a part): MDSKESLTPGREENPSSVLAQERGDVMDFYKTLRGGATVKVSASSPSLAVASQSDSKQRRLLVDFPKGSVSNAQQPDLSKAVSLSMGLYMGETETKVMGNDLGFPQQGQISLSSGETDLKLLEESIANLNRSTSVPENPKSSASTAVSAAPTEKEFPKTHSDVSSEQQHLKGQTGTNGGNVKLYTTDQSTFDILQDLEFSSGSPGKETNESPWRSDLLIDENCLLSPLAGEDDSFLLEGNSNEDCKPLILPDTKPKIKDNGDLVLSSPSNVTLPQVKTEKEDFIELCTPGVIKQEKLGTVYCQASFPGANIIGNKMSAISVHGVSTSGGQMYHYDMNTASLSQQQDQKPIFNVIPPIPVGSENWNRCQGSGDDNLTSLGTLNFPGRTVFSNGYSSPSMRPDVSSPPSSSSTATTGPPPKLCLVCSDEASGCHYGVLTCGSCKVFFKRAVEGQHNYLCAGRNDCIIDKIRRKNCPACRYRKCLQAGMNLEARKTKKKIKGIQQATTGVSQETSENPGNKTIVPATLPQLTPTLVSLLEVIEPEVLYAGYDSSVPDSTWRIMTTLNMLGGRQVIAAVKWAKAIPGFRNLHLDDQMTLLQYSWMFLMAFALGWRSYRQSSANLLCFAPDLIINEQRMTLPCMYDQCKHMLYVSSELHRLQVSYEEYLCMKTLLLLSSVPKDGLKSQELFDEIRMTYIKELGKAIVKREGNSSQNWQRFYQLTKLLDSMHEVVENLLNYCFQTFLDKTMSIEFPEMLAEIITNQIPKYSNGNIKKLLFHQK
Sequence of Lysosomal acid glucosylceramidase (Homo sapiens) (P04062 whole entry, looked up): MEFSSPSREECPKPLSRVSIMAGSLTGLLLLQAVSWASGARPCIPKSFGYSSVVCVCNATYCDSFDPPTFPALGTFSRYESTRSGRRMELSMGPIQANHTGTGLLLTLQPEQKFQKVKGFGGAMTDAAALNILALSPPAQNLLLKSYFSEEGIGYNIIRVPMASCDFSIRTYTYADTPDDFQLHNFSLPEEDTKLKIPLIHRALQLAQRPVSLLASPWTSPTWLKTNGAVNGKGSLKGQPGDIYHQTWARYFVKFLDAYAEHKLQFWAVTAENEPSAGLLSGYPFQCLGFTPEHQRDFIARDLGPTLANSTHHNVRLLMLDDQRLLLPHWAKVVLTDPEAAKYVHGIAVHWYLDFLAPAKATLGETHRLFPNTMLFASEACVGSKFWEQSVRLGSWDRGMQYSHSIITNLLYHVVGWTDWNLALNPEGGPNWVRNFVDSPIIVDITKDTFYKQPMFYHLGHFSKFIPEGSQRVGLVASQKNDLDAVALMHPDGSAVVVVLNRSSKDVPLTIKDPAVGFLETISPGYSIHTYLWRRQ
Sequence of 3',5'-cyclic-AMP phosphodiesterase 4B (Homo sapiens) (Q07343 whole entry, looked up): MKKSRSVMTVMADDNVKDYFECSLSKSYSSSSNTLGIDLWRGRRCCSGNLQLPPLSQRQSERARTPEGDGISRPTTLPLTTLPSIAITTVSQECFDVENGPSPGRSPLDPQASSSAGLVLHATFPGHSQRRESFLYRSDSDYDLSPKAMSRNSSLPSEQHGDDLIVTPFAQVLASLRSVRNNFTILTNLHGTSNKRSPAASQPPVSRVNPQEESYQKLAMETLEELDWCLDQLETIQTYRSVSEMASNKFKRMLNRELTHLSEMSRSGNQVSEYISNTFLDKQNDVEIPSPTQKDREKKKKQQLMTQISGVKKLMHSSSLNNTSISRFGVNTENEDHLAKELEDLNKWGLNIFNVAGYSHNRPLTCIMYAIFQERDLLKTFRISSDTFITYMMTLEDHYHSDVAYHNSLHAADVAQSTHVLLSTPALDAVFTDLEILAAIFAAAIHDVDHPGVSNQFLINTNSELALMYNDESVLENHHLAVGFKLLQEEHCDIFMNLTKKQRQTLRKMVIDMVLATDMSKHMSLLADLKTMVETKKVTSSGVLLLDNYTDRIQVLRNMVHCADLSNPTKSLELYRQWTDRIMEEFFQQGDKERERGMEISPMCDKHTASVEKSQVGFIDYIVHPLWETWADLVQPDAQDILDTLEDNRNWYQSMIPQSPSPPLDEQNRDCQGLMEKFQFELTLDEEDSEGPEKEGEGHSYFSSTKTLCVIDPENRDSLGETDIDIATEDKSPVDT
Sequence of Cytochrome P450 1A2 (Homo sapiens) (P05177 whole entry, looked up): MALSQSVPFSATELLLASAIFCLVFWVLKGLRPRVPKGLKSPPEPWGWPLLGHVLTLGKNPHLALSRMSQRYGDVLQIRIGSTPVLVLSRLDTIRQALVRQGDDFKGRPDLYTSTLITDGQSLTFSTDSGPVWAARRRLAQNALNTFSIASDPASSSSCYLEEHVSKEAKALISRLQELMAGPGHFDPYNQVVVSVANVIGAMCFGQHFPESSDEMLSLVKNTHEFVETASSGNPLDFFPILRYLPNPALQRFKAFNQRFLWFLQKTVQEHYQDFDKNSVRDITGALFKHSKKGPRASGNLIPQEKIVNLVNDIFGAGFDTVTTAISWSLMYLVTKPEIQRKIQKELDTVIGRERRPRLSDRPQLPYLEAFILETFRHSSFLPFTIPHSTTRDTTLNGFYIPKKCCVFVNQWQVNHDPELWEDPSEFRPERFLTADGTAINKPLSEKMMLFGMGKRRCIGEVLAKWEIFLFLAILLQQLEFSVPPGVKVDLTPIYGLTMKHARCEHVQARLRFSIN

As for `c1csc(CN2CCCC3(CCNCC3)C2)n1`, the Potency in assay [1] is > 20 µM; in assay [6] it was > 46 µM. Further, the activity change, negative = inhibition was 10.8% in [2] and -10.2% in [4]. Moreover, the Potency result in [3] and in assay [7] was “inactive” throughout. In addition, the activity, negative = inhibition in [5] is -5.01%. In addition, the outcome in assay [8] was inactive.
As to `O=C(O)CN1C(=O)CN=C(c2ccccn2)c2cc(Cl)ccc21`, the Potency was > 11.4 µM in assay [9], 1.26 µM (active) in assay [3], > 46 µM in assay [10] and > 9.22 µM in [6]. The activity change, negative = inhibition is 0.0967% in assay [2], -1.6% in assay [4] and 3.65% [at 11.4 µM] in assay [7]. Besides, in assay [5], the activity, negative = inhibition was 6.14%. For the same compound, the outcome in assay [8] was inactive.
Take `Nc1nc(N)c(Cn2ccnc2)c(=O)[nH]1`: the Potency in assay [9] is > 11.4 µM; in assay [10], > 46 µM; in assay [6], > 9.22 µM. Further, the activity change, negative = inhibition in assay [2] was -1.23%; in [4], 17.6%; in [7], 2.41% [at 11.4 µM]. The Potency result in [3] was “inactive”. For the same compound, in assay [5], the activity, negative = inhibition is 7.55%. Besides, in assay [8], the call was inactive.
Consider `c1nc(N2CCNCC2)c2cc(-c3ccc4c(c3)OCO4)ccc2n1`, for which the Potency in assay [1] was > 20 µM.
For `C[C@@]12CC[C@H](O[C@@H]3O[C@H](CO)[C@@H](O)[C@H](O)[C@@H]3O)C[C@@H]1CC[C@H]1[C@H]2CC[C@@]2(C)[C@@H](C3=CCOC3=O)CC[C@]12O`, the Potency in [9] is > 11.4 µM; in assay [10], > 46 µM; in assay [6] it was > 9.22 µM. Further, the results for the activity change, negative = inhibition in assay [2], in assay [4] and in assay [7] were -9.15%, 2.85% and 8.37% [at 11.4 µM], respectively. Further, the Potency result in assay [3] was “inactive”. Further, the activity, negative = inhibition in [5] is 12.3%. Further, the call in [8] was inactive.
On to `Cc1nc2ccccc2cc1C[N+]12CN3CN(CN(C3)C1)C2`, for which the Potency in assay [9] was > 11.4 µM; in [3] it was 0.631 µM (active); in [10], > 46 µM; in [6], > 9.22 µM. Further, the activity change, negative = inhibition in assay [2] was -8.29%; in [4] it was 6.19%; in [7], 0.875% [at 11.4 µM]. Further, the activity, negative = inhibition in [5] was 6.99%. In addition, the compound was classed as inactive in assay [8].
`c1cncc(CNc2cc(-c3ccc4c(c3)OCO4)ncn2)c1`: the Potency in assay [1] is > 20 µM; in [11], 0.794 µM (active). The Potency entry in assay [12] is “inactive”.
For the compound `N#Cc1cccc(-c2ccc3ncnc(NCc4ccccc4)c3c2)c1`, the Potency in assay [1] was > 20 µM.
With `NC(=O)c1ccc(C(=O)Nc2ccc([As](=O)(O)O)cc2)cc1`, the Potency in assay [9] is > 11.4 µM; in assay [10] it was > 46 µM; in [6], > 9.22 µM. Also, the activity change, negative = inhibition in [2] was -1.92%; in assay [3], -13.8% [at 2.29 µM]; in assay [4], 26.9%; in assay [7], 1.99% [at 11.4 µM]. For the same compound, in [5], the activity, negative = inhibition was 5.04%. In addition, in [8], the compound was called inactive.
In the case of `N#CCCn1c(=O)cnc2cnc(N3CCOCC3)nc21`, the Potency in assay [1] was > 20 µM.
`O=C(Oc1ccccc1)N1CCC[C@@]2(CCN(Cc3nccs3)C2)C1`: the values for the Potency in [1], in assay [9] and in assay [6] were > 20 µM, > 11.4 µM and > 46 µM, respectively. Moreover, the activity change, negative = inhibition in [2] was -15.6%. Moreover, in assay [5], the activity, negative = inhibition is -14.8%. In addition, in assay [7], the Potency entry was “inactive”. For the same compound, in assay [8], the compound was classed as inactive.
Regarding `c1ccc2c(NC3CCNCC3)nc(-c3ccoc3)nc2c1`, the Potency in assay [1] was > 20 µM.
The same measure, in the same setting: to `COc1ccc(NC(=O)N2CC[C@@]3(CCCN(C(=O)c4ccc(OC)cc4)C3)C2)cc1` belongs > 20 µM.
With `N#Cc1cccc(NC(=O)N2CCCC3(CCN(C(=O)Oc4ccccc4)CC3)C2)c1`, the Potency was > 20 µM in assay [1], > 11.4 µM in [9], 15.8 µM (active) in assay [3] and > 46 µM in assay [6]. The activity change, negative = inhibition in assay [2] is -22.4%. In assay [5], the activity, negative = inhibition was -12.1%. In addition, the Potency entry in assay [7] and in [12] was “inactive” throughout. Moreover, the result in [8] was inactive.
On to `O=C(O)[C@@H](O)[C@@H](O)[C@@H]1[O][Sb][O][C@@H]1CO`, for which the results for the Potency in assay [9], in assay [10] and in [6] were > 11.4 µM, > 46 µM and > 9.22 µM, respectively. The activity change, negative = inhibition in [2] is 4.54%; in assay [3] it was -5.1% [at 2.29 µM]; in assay [4], 5.74%; in assay [7] it was 1.63% [at 11.4 µM]. The activity, negative = inhibition in assay [5] is 1.94%. Moreover, in assay [8], the compound was classed as inactive.
